High-throughput results (PubChem)
ST2 IL33 inh – inhibitors of human ST2 (IL1RL1) binding to IL-33, primary screen, biochemical, AlphaLISA; Interleukin-1 receptor-like 1 (Homo sapiens), Q01638; AlphaLISA ST2-Fc/biotin-IL-33 interaction, 1 h; inhibition, % for hits at 17 µM; 2.3% of 78,000 active; AID 1259354, 2018; in the data active = inhibition above about 30%
Target sequence (Q01638 whole entry, looked up): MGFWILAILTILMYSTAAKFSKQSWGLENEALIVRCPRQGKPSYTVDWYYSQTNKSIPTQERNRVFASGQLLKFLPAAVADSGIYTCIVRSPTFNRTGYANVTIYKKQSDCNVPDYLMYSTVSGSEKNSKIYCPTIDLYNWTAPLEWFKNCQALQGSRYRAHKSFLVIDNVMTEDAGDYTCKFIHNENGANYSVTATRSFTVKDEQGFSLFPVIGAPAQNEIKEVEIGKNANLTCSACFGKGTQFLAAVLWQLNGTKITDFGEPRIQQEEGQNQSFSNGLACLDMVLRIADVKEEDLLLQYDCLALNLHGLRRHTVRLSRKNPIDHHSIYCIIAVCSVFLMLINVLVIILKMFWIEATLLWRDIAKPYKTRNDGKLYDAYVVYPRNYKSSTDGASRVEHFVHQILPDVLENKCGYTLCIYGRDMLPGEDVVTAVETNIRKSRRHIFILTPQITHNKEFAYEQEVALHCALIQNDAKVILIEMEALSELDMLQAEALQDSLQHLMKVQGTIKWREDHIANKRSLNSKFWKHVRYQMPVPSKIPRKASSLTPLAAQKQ
* marks the source's active call; other numbers are inactive results; i = inactive. Shown is part of a subset that was picked to be rich in hits.

SMILES	ST2 IL33 inh
O=C(O)c1cc([N+](=O)[O-])c(C(=O)O)cc1Oc1ccc(Cl)cc1	i
Cc1ccc2c(c1)C(=O)C(=O)N2	i
Cc1nccn1CCCN1CCOc2c(O)cc(-c3cccc(Cl)c3)cc2C1	i
CC(C)NC(=O)c1ccc2nc3ccccc3c(=O)n2c1	i
COc1cc(Br)c(/C=C2/C(=O)N(c3ccc(Cl)c(Cl)c3)N=C2C)cc1OC	i
O=C(Nc1ccc([N+](=O)[O-])cc1)c1cc2ccccc2o1	i
O=C1NC(=NS(=O)(=O)c2ccccc2)S/C1=C/c1cccnc1	i
Cn1ccnc1CN1C(=O)CO[C@H]2CN(C(=O)CC(C)(C)C)C[C@H]21	i
COc1cc(C=Nc2c(C)n(C)n(-c3ccccc3)c2=O)cc([N+](=O)[O-])c1O	i
COc1ccc(C2CC(c3c(F)cccc3Cl)n3ncnc3N2)cc1 (configuration not stated)	i
Cc1nc([N+](=O)[O-])cn1CC(=O)c1ccccc1	i
COC(=O)c1c[nH]n2c(=O)c(Cc3ccccc3F)c(C)nc12	i
CCOC(=O)c1ccc(NC(=O)N2Cc3[nH]cnc3C[C@H]2c2nc(-c3ccc4c(c3)OCO4)no2)cc1	i
Cc1ccc(O)c(N=Cc2cccc([N+](=O)[O-])c2O)c1	i
COc1ccc2cc3cc(C(=O)Nc4ccc(F)cc4Cl)oc3nc2c1	i
COc1cc2c3c(c1)C(C)CC(C)(C)N3C(=O)C2=O (configuration not stated)	40%*
O=C(O)c1ccccc1C(=O)N[C@H]1CO[C@H]2[C@@H]1OC[C@@H]2n1nnnc1Oc1ccc(-n2cncn2)cc1	i
O=C(CN1CCOc2ccccc2C1)N[C@@H]1c2ccccc2C[C@@H]1O	i
Cn1c(=O)c(Cc2ccccc2F)nc2ccccc21	i
CCCc1cc2c(=O)c(-c3ccc4c(c3)OCCO4)coc2cc1OC(C)=O	i
CCOc1ccc(C2C3=C(CCCC3=O)Nc3nc(SC)[nH]c(=O)c32)cc1 (configuration not stated)	i
O=C(CN1CCN(Cc2ccccc2F)C1=O)NC1CCCCCCC1	i
Cc1cc(C)c(C#N)c(SCc2ccccn2)n1	i
CN(C)c1cccc(C(=O)NC2CC(=O)N(C3CCCCCC3)C2)c1 (configuration not stated)	i
COc1ccc2cc(C(=O)Nc3ccccc3)c(=Nc3ccc(C#N)cc3)oc2c1	i
SMILES	ST2 IL33 inh
Cc1ccc(-c2cc(C(=O)O)c3cc4c(C(=O)O)cc(-c5ccc(C)o5)nc4cc3n2)o1	91%*
CCN(CC)C(=O)Cn1cc(/C=C2\C(=O)NC(=O)N(CC)C2=O)c2ccccc21	i
Cc1nc2ccc3nc(NC(=O)c4cccc(Br)c4)sc3c2s1	i
COc1ccc(N2CCN(Cc3cccnc3)CC2)cc1	i
NCCc1cccc(-c2cc(NCc3ccccn3)nc3[nH]ccc23)c1	35%*
O=C(NCc1ccco1)c1ccc2c(Cl)c3c(nc2c1)CCCC3	i
COC(=O)[C@@H]1C[C@H](NC(=O)Cc2coc3cc(C)c(Cl)cc23)CN1C	i
CC(C)c1ccc(Nc2c(-c3ccco3)nc3ccccn23)cc1	i
COc1ccc(CNC(=O)N2CCOC(C(F)(F)F)C2)cc1 (configuration not stated)	i
COc1ccc(N=c2scc(-c3ccc4c(c3)OCCO4)n2CCO)cc1	32%*
CN(C)c1ccc(C2C(=C(O)c3ccccc3)C(=O)C(=O)N2CCCO)cc1 (configuration not stated)	i
Cc1ccc2oc(/C=C/c3nc4cc(C)ccc4o3)nc2c1	i
COc1ccc(CCn2cnc3sc4c(c3c2=N)CCCC4)cc1OC	i
N#Cc1c(N=CC2C(=O)c3ccccc3C2=O)sc2c1CCCC2	i
Cc1cccc(NC(=O)COc2ccc([N+](=O)[O-])cc2)c1C	i
CC(C)NC(=O)NC[C@H]1O[C@@H](CO)[C@@H](O)[C@H]1N1CCN(c2cccc(C(F)(F)F)c2)CC1	44%*
COc1cc(OC)c(OC)cc1CN1CCN(c2cc(C)ccc2C)CC1	35%*
CC1(C)C(=O)OC(c2ccco2)C2(CCCCC2)C1=O (configuration not stated)	i
CCCOC(=O)C1=C(C)NC2=C(C(=O)C(C(=O)OC)C(C)C2)C1c1cccc(O)c1 (configuration not stated)	i
COc1ccc2cc3cc(C(=O)NC4CC4)sc3nc2c1	i
O=C(CC1CCC(=O)N1)NCc1ccc2[nH]c3c(c2c1)CCCCCC3 (configuration not stated)	i
CCOc1ccc(C(=O)Nc2cccc(NC(=O)C(C)C)c2)cc1[N+](=O)[O-]	i
Cc1nc2nc(-c3ccccc3)cc(-c3ccccc3)n2n1	i
COc1ccc(Nc2ccc(OC)cc2)cc1	70%*
Cc1ccc(S(=O)(=O)N2C/C(=C\c3ccccc3)c3c2cc([N+](=O)[O-])cc3[N+](=O)[O-])cc1	35%*
SMILES	ST2 IL33 inh
COC(=O)[C@@H]1Cc2ncn(Cc3ccc(Cl)cc3)c2CN1Cc1ccc(F)cc1	i
CCCCCn1c(N)c(C#N)c2nc3ccccc3nc21	i
CCOc1ccccc1C1C(C(=O)N(CC)CC)=C(C)Nc2nc3ccccc3n21 (configuration not stated)	i
CCOc1ccc(C2Nc3ccccc3NC3=C2C(=O)CCC3)cc1 (configuration not stated)	i
Cc1ccc(CN2C(=O)CSc3ccc(C(=O)NCc4ccco4)cc32)cc1	i
COc1ccc(C[C@@H]2NC(=O)[C@@H]3C[C@@H](NC(=O)Nc4cccc(SC)c4)CCN3C2=O)cc1	33%*
Cc1cccc(OCCOCCOc2ccc(/C=C3\C(=O)NN(c4ccccc4)C3=O)cc2)c1	34%*
CC(c1ccc2c(c1)OCCO2)N(C)Cc1nc(-c2cnccn2)no1 (configuration not stated)	i
O=C(Nc1c[nH]c(=O)[nH]c1=O)c1ccc(N2C(=O)C3C4C=CC(C4)C3C2=O)cc1 (configuration not stated)	i
Cc1ccc(Cn2ccc(NC(=O)CCCn3nc([N+](=O)[O-])cc3C)n2)cc1	i
O=C(CCc1ccccc1)Nc1ccnn1C1CCN(Cc2c(F)ccc(F)c2F)CC1	i
Cc1ccc(S(=O)(=O)Nc2ccccn2)cc1C	i
CC1(C)CC(=O)C2=C(C1)Nc1[nH]c(=O)[nH]c(=O)c1C2c1ccccc1 (configuration not stated)	i
Cc1csc(=Nc2ccccc2)n1CC(=O)c1ccccc1	36%*
COc1cccc(C2CCN2C(=O)CC(=O)Nc2ccc(C)cc2)c1 (configuration not stated)	31%*
O=C(c1ccccc1)N1CCC(NCc2nncn2C2CCCCC2)CC1	i
CCCCN(CC)Cc1c(C)[nH]c2ccccc2c1=O	i
Oc1ccc(-c2[nH]ncc2Oc2ccccc2)c(O)c1	i
CCC(=O)N1CCc2cc(S(=O)(=O)NC(C(=O)NCc3ccco3)C(C)C)ccc21 (configuration not stated)	i
COc1cc2c(C(=O)NC3CCCC(C)C3C)cn(CC(C)C)c(=O)c2cc1OC (configuration not stated)	i
CN(C)c1oc(COc2ccc(Cl)cc2Cl)nc1S(=O)(=O)c1ccccc1	36%*
O=C(NC(Cc1c[nH]c2ccccc12)C(=O)O)c1ccccc1 (configuration not stated)	i
COc1cc(O)c2c(=O)c(O[C@@H]3O[C@H](CO[C@@H]4O[C@@H](C)[C@H](O)[C@@H](O[C@@H]5O[C@@H](C)[C@H](O)[C@@H](O)[C@H]5O)[C@H]4O)[C@H](O)[C@H](O)[C@H]3O)c(-c3ccc(O)c(O)c3)oc2c1	i
CC1CC(C)CN(CC(=O)N2CCCc3c2c(=O)oc2ccc(O)cc32)C1 (configuration not stated)	i
